Consider 22 molecules from PubChem BioAssay (NCATS).

Molecules are shown by their SMILES. The source made the active and inactive calls. The call rests on the fitted dose curve; in most records, active means well fitted curve in the direction sought with a large enough effect (not every such curve was filed as active); inconclusive means small, poorly fitted or top-dose-only effect, or effect the other way, or another doubt; inactive means no such curve, though single readings can be large or run the other way.

For this assay, the target named is Pyruvate kinase PKM (Homo sapiens) (UniProt P14618). Nature of the assay: qHTS Assay for Activators of Human Muscle Pyruvate Kinase (AID 954). The settings on record: purified human muscle pyruvate kinase, luciferase-coupled luminescence, 1 h; series mostly up to 57.5 µM. Here is the method: NIH Molecular Libraries Screening Centers Network [MLSCN]
Pyruvate kinase PKM (Homo sapiens), sequence (P14618 whole entry, looked up): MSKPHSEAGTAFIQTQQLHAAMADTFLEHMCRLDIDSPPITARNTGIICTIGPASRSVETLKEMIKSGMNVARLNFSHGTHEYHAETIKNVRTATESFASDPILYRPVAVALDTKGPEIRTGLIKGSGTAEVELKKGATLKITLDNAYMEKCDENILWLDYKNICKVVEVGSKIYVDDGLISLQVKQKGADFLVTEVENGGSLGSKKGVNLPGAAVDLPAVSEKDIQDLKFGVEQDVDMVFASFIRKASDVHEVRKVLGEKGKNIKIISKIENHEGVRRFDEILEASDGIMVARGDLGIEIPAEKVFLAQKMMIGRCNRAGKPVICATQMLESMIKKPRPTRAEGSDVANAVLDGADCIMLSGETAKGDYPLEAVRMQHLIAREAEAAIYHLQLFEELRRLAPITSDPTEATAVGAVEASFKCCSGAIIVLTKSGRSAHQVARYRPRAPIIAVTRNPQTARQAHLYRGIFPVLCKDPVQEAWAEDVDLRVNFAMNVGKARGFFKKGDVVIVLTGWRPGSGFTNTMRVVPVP
NIH Chemical Genomics Center [NCGC]
Wael M. Rabeh, Lyudmila Nedyalkova and Hee-Wan Park [Structural Genomics Consortium, 100 College St. Toronto, Ontario, Canada]
Human pyruvate kinase muscle 2 enzyme was supplied as a highly purified (>95% pure) preparation by the Structural Genomics Consortium in Toronto (Ontario, Canada) and was assayed for its ability to generate ATP from ADP using phosphoenolpyruvate (PEP) as a substrate. ATP generation was detected in a coupled reaction by luciferase-mediated luminescence, an ATP-dependent process. Pyruvate kinase substrates, PEP and ADP, were present in the assay at Km and approximately […]-fold below Km respectively. The enzyme was assayed at an intermediate level of activity to screen for inhibitors and activators.
NCGC Assay Protocol Summary:
Three uL of substrate mix (final concentration, 50 mM imidazole pH 7.2, 50 mM KCl, 7 mM MgCl2, 0.5 mM PEP, 0.1 mM ADP, 0.01% Tween 20, 0.05% BSA) was dispensed into 1536 well plates. 23 nL of compound were delivered by a pin tool and 1 uL of enzyme mix (final concentration, 0.1 nM pyruvate kinase, 50 mM imidazole pH 7.2, 0.05% BSA) was added. Plates were incubated at room temperature for 1 hour. Two uL of detection and kinase stop mix (PKLight, Cambrex) was added, the plates centrifuged, and luminescence read by a ViewLux (Perkin Elmer) at 5 second exposure/plate. Data were normalized to the uninhibited and AC100 inhibition (no enzyme or 110 uM N-methyl-2,3-diphenyl-1,2,4-thiadiazol-5-imine; CID: 682802; LOPAC-S-4063). To monitor activation, 0.3 nM pyruvate kinase was included in one control column.
For orientation: Quantitative high-throughput screening tests each substance at several concentrations.
Take `O=c1[nH]c2ccccc2n1CCCN1CCC(n2c(=O)[nH]c3cc(Cl)ccc32)CC1`: the call was inactive.
Turning to `CCCN1CCC[C@@H]2Cc3[nH]ncc3C[C@H]21`, the outcome was inactive.
Regarding `Clc1cccc(N2CCNCC2)c1`, the molecule was called inactive.
As for `Cc1ncc(CNC(=O)N(CCCl)N=O)c(N)n1`, the molecule was called inactive.
`N[C@@H]1C[C@H]1c1ccccc1`: the molecule was classed as inactive.
The value for `CC(=O)[C@H]1CC[C@H]2[C@@H]3CC[C@H]4C[C@H](O)CC[C@]4(C)[C@H]3C(=O)C[C@]12C` was “inactive”; that for `CCCN1CCC[C@@H]2Cc3nc(N)ncc3C[C@H]21` was “inactive”.
The value for `CCn1cc(C(=O)O)c(=O)c2ccc(C)nc21` was “inactive”.
Under `NN=C(N)N` stands “inactive”.
For `CNCC(O)c1ccc(O)cc1` (configuration not stated), the result was inactive.
Under `Nc1ccncc1` stands “inactive”; under `NCC(CC(=O)O)c1ccc(Cl)cc1` (configuration not stated), “inactive”.
As for `Fc1ccc(C(OCCN2CCN(CCCc3ccccc3)CC2)c2ccc(F)cc2)cc1`, the molecule was called inactive.
Regarding `CN1C[C@H](CNC(=O)OCc2ccccc2)C[C@@H]2c3cccc4c3c(cn4C)C[C@H]21`, the result was inactive.
In the case of `O=c1[nH]c2ccccc2n1C1CCN(CCCC(c2ccc(F)cc2)c2ccc(F)cc2)CC1`, the molecule was called inactive.
Under `c1ccc(C2CC2)c(OCC2=NCCN2)c1` stands “inactive”.
Under `CCCC(C)(COC(N)=O)COC(=O)NC(C)C` (configuration not stated) stands “inactive”.
Under `NCC1(CC(=O)O)CCCCC1` stands “inactive”; under `Cc1cccc(C)c1NC1=NCCCS1`, “inactive”.
With `Cc1ccc(S(=O)(=O)N[C@@H](CCCCN)C(=O)CCl)cc1`, the molecule was classed as inactive.
The value for `COc1ccccc1N1CCNCC1` was “inactive”; that for `N#CC(C#N)=Cc1ccc(O)c(O)c1` was “inactive”.
